Activity calls are given as the source filed them. The calls were made as follows: active = hit-call score of the fitted dose curve at least 0.9, where 1 is the maximum; inactive = score below 0.9.
The compounds below were run on Monokine induced gamma interferon (MIG), CXCL9 (gene 4283) (assay: BSK_BE3C_MIG: BioMAP Diversity Plus: BE3C Assay for Monokine induced gamma interferon (MIG) Biomarker Activity (AID 2283035)). Details: primary human bronchial epithelial cells; actives raise or lower the signal.
Description: BSK_BE3C is a cell-based, multiplexed-readout assay that uses bronchial epithelial cell, a human lung primary cell, with measurements taken at 24 hours after chemical dosing in a 96-well plate.BSK_BE3C_MIG is an assay component measured in the BSK_BE3C assay. It measures MIG antibody related to regulation of gene expression using ELISA technology.Data from the assay component BSK_BE3C_MIG was analyzed into 1 assay endpoint. This assay endpoint, BSK_BE3C_MIG, was analyzed with bidirectional fitting relative to DMSO as the negative control and baseline of activity. Using a type of binding reporter, gain or loss-of-signal activity can be used to understand changes in the signaling as they relate to the gene CXCL9. Furthermore, this assay endpoint can be referred to as a primary readout, because this assay has produced multiple assay endpoints where this one serves a signaling function. To generalize the intended target to other relatable targets, this assay endpoint is annotated to the cytokine intended target family, where the subfamily is chemotactic factor.
The levels of cell surface (or secreted, indicated by the prefix "s") biomarker endpoints were measured by ELISA. Overt cytotoxicity to cells in confluent adherent cultures (all systems other than the BT system) was assessed by measuring total protein levels using sulforhodamine B (SRB) staining in parallel cultures at the time of biomarker measurements, indicated as SRB endpoints. For proliferation assays for adherent cell types, individual cell types are cultured at sub-confluence and relative cell numbers quantified by SRB staining at time points optimized for each system (48 h: 3C and CASM3C systems; 72 h: BT and HDF3CGF systems; 96 h: SAg system). SRB was performed by staining cells with 0.1% SRB after fixation with 10% TCA and reading wells at 560 nm.Viability and proliferation of PBMC (T cells) was quantified by Alamar Blue reduction for the SAg and BT systems. For PBMC viability (referred to as PBMC Cytotoxicity within the assay endpoint names), cells were plated (75,000/well in a 96-well plate) and then chemical samples added for 1 h before addition of activators, SEB and TSST-1 (20 ng/mL final concentration each). Cells were incubated for 90 h. Then, Alamar Blue (20 uL/well) (Invitrogen, Cat DAL1100) was added for 6 h, and the plates were read with a fluorescence microplate reader at 546/580 nm (excitation/emission). For PBMC proliferation, cells were plated and activated as above but incubated for only 16 h prior to addition of Alamar Blue. Plates were read after 6 h.
For ClCC(Cl)CCl, the outcome was “inactive”. For CN(C)N=O, the outcome was “inactive”. In the case of Cc1ccccc1N, the outcome is reported as “inactive”. For COP(=S)(OC)Oc1ccc(Sc2ccc(OP(=S)(OC)OC)cc2)cc1, the outcome was “inactive”. In the case of CCOP(=S)(OCC)Oc1nc(Cl)c(Cl)cc1Cl, the outcome is reported as “inactive”. In the case of ClC1(Cl)C2(Cl)C3(Cl)C4(Cl)C(Cl)(Cl)C5(Cl)C3(Cl)C1(Cl)C5(Cl)C24Cl (stereo not given), the outcome is reported as “inactive”. In the case of CCOP(=S)(OCC)Oc1ccc(S(C)=O)cc1 (stereo not given), the outcome is reported as “inactive”. For C[C@@H]1C[C@@H]([C@H](O)CC2CC(=O)NC(=O)C2)C(=O)[C@@H](C)C1, the AC50 was 14.4 µM (active). For O=C(O)CCC(F)(C(F)(F)F)C(F)(F)F, the outcome was “inactive”. In the case of COC(=O)c1sccc1S(=O)(=O)NC(=O)Nc1nc(C)nc(OC)n1, the outcome is reported as “inactive”. In the case of O=C(Nc1ccc2[nH]ccc2c1)c1cc2cc(F)ccc2n1Cc1cccc(F)c1, the AC50 is reported as 8.22 µM (active). Nc1ccc(-c2ccc(N)c(Cl)c2)cc1Cl was tested, and the outcome was “inactive”. With NC(=S)Nc1ccccc1 the outcome was “inactive”. In the case of COc1cc(-c2ccc(N)c(OC)c2)ccc1N, the outcome is reported as “inactive”. In the case of COC(=O)Cc1ccccc1, the outcome is reported as “inactive”. With CCOP(=S)(OCC)SCCS(=O)(=O)CC the outcome was “inactive”. CCC(C)(C)c1ccc(O)c(C(C)(C)CC)c1 was tested, and the AC50 was 36 µM (active). With CCOC(=O)/C=C(C)/C=C/C[C@@H](C)CCCC(C)C the AC50 was 30 µM (active). With ClC(Cl)=C(Cl)C(Cl)=C(Cl)Cl the outcome was “inactive”. In the case of CCSC(C)CC1CC(=O)C(C(CC)=NOC/C=C/Cl)=C(O)C1 (stereo not given), the outcome is reported as “inactive”. O=C(O)C(Cl)(Cl)Cl was tested, and the outcome was “inactive”. With CC(=O)C(Cl)C(=O)N(C)C (stereo not given) the outcome was “inactive”. In the case of C=C(C)C(=O)[O][Sn]([CH2]CCC)([CH2]CCC)[CH2]CCC, the AC50 is reported as 0.147 µM (active). With COP(=S)(OC)Oc1c(Cl)cc(C)cc1Cl the outcome was “inactive”. For O=[N+]([O-])c1ccc(O)c([N+](=O)[O-])c1, the outcome was “inactive”. For O=[N+]([O-])c1ccc2c3c(cccc13)CC2, the outcome was “inactive”. With CC(=O)OC(c1ccccc1)C(Cl)(Cl)Cl (stereo not given) the outcome was “inactive”. CCNc1nc(NC(C)(C)C)nc(SC)n1 was tested, and the outcome was “inactive”. With Oc1ccc(-c2ccccc2)cc1 the outcome was “inactive”. With OCc1ccco1 the outcome was “inactive”. With COC[C@H](C)N(C(=O)CCl)c1c(C)csc1C the outcome was “inactive”. For O=C1C2(Cl)C3(Cl)C4(Cl)C(Cl)(Cl)C5(Cl)C3(Cl)C1(Cl)C5(Cl)C24Cl (stereo not given), the AC50 was 9.37 µM (active). CC1(C)Cc2cccc(O)c2O1 was tested, and the outcome was “inactive”. For COP(=S)(OC)Oc1cc(Cl)c(Cl)cc1Cl, the outcome was “inactive”. With CCCCCCCCc1ccc(O)cc1 the AC50 was 37.7 µM (active). CCN1CCC2(CC1)COc1cc3c(cc12)N(C(=O)c1ccc(-c2ccc(-c4nnc(C)o4)cc2C)cc1)CC3 was tested, and the AC50 was 23.8 µM (active). With C[C@]12CCC(=O)C[C@@H]1CC[C@@H]1[C@@H]2CC[C@]2(C)[C@@H](O)CC[C@@H]12 the outcome was “inactive”. In the case of CC12CC1(C)C(=O)N(c1cc(Cl)cc(Cl)c1)C2=O (stereo not given), the outcome is reported as “inactive”. With Oc1c(I)cc(I)cc1I the outcome was “inactive”. COP(=S)(OC)Oc1ccc(S(=O)(=O)N(C)C)cc1 was tested, and the outcome was “inactive”.

Source: PubChem BioAssay (EPA / NIEHS)
